# Compound activity as filed in PubChem BioAssay.
# The list is not random: actives were taken first. Their share in the collection is about 10%.
# GLS inhibitor: inhibitors of human glutaminase (GLS) | AID 624170 | O94925 | Potency, µM (doses to about 45.5 µM), actives largely listed as inhibitors | GLS enzymatic activity, qHTS titration | 410,000 tested, 0.21% active
#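 Compounds were pin-transferred onto hKGA, after which L-glutamine (1 mM solution) and a detection mix of glutamate oxidase, HRP and Amplex Red were added. Initial and 30 min RT fluorescence reads were collected.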
# G9a inh: blocks human histone lysine methyltransferase G9a. Q96KQ7. G9a H3K9 monomethylation, AlphaScreen, 2 h. Potency, µM (series often up to 102 µM), most hits filed as inhibitors. 350,000 tested, 8.8% active. AID 504332; also: nearly all actives have a fitted effect of over 75% in size
#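 Methyltransferase reactions run at room temperature for 2 h (20 nM enzyme, 500 nM biotin-H3K9 peptide, 20 uM SAM) after a 15 min compound preincubation; product detected by AlphaScreen beads and anti-H3K9me1 antibody.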
# BAZ2B block: blocks human BAZ2B; Potency, µM (highest dose often 114 µM), usual class: inhibitors; AlphaScreen BAZ2B-H3K14Ac peptide displacement; AID 504333; 360,000 tested, 4.4% active; also: nearly all actives have a fitted effect of over 60% in size
#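 In this displacement format the biotinylated H3(5-23) peptide acetylated at Lys14 serves as ligand at 50 nM, with BAZ2B at 50 nM in PBS pH 7.4 containing 0.01% Tween-20. Donor and acceptor beads are 10 ug/mL final.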
# HP1b chromo inh: blocks HP1-beta chromodomain binding to methylated histone tails | P83916 | AlphaScreen HP1-beta / biotin-H3K9me3 peptide binding | Potency, µM (series often up to 114 µM), most hits filed as inhibitors | 390,000 tested, 0.56% active; also: nearly all actives have a fitted effect of over 70% in size
#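 AlphaScreen: HP1-beta (50 nM) preformed 30 min with biotin-H3(1-18)K9me3 peptide (50 nM) in PBS pH 7.4, 0.01% Tween-20. Compound added for 30 min at RT, then streptavidin donor/nickel chelate acceptor beads (10 ug/mL) for 30 min.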
# JMJD2A Tudor: blocks the human JMJD2A Tudor domain; 390,000 tested, 4.4% active; O75164; AlphaScreen JMJD2A-Tudor / H3K4me3 peptide binding; Potency, µM (highest dose often 114 µM), usual class: inhibitors; AID 504339; also: nearly all actives have a fitted effect of over 50% in size
# A number is an active result; i = inactive; ? = inconclusive; nt = no result shown; [ ] = another dose, or the depositor's remark. Calls follow the shape of the dose curve; as a rule, active = well fitted curve in the direction sought with a large enough effect; inconclusive = small, poorly fitted or top-dose-only effect, or another doubt; inactive = no such curve, though single readings can be large; an effect the other way counts as inactive or inconclusive.
SMILES,GLS inhibitor,G9a inh,BAZ2B block,HP1b chromo inh,JMJD2A Tudor
Cc1cc(-c2csc(N)n2)c(C)n1-c1ccc(Cl)c(Cl)c1,i,20µM,?,?,56µM
CSc1nc(-c2ccccc2)nn1C(=O)c1ccccc1,i,i,i,i,i
Cc1cc(S(=O)(=O)N2CCCC(N3CCOCC3)C2)c(C)cc1Cl (stereo not given),i,44.7µM,i,i,i
CCNC(=O)NC(=O)COC(=O)c1cccc(NS(=O)(=O)/C=C/c2ccccc2)c1,i,i,?,i,i
CCOc1ccc(N2C(=O)CC(N)C2=O)cc1 (stereo not given),i,7.94µM,i,i,i
Brc1ccc2nc(-c3c[nH]c4ccccc34)cn2c1,i,50.1µM,44.7µM,?,?
COc1nc(OCCNC(C)=O)nc(N(C)C)n1,i,nt,i,i,i
O=C(N/N=C/c1cccs1)c1cccnc1,i,i,i,i,i
CCN(C(=O)CCNC(=O)Cn1cnc2ccccc2c1=O)c1cccc(Cl)c1,i,i,i,i,i
CCOc1cccc(-c2cc(NCCc3ccccn3)n3nccc3n2)c1,i,nt,nt,nt,nt
CCOC(=O)CSc1nnc2cc(C)c3ccccc3n12,i,i,i,i,i[11.4 µM]
O=C(Nc1nnc(-c2ccncc2)s1)C1CCCO1 (stereo not given),i,?,i,i,100µM
CN(C)c1ccc(/C=C/c2ccc3c4ccccc4ccc3[n+]2-c2ccccc2)cc1,i,15.8µM,7.94µM,11.2µM,8.91µM
Cc1sc(-n2c(C)cc(/C=N/n3cnnc3)c2C)c(C#N)c1C,i,8.9µM,?,i,?
CCCCn1c(N)c(N(CC(C)C)C(=O)c2ccc(-c3ccc([N+](=O)[O-])cc3)o2)c(=O)[nH]c1=O,i,39.8µM,i,i,i
CCSc1nc2sc3c(c2c(=O)[nH]1)CCc1ccccc1-3,i,50.1µM,i,i,i
COc1ccc(-n2c(O)c(/C=N/NS(=O)(=O)c3cc(C)ccc3C)c3ccccc3c2=O)cc1OC,i,?,45µM,i,50µM
O=C(COC(=O)c1ccc2ccccc2c1)Nc1ncc(C(F)(F)F)cc1Cl,i,i[12.7 µM],i,i,i
Cn1c(=O)c2c(nc(CN3CCC(C(N)=O)CC3)n2Cc2c(F)cccc2Cl)n(C)c1=O,i,i,i,i,i
Cn1c(=O)c(Oc2ccc(Cl)cc2)c(O)c2ccccc21,i,79.4µM,i,i,i
CC(=O)NCc1nnc2c3ccccc3c(-c3ccccc3)nn12,i,i,i,i,i
O=C(CN1CCN(S(=O)(=O)c2ccc(Cl)cc2)CC1)Nc1ccc(N2CCOCC2)cc1,i,56µM,i,i,i
COc1ccc(N/C=C2\C(=O)CCc3c2oc2cc(Cl)c(O)c(Cl)c32)cc1,?,40µM,i,i,i
O=C1CC2(CCCCC2)CC(=O)N1CCc1ccccc1,i,nt,nt,i,i
CC(=O)c1ccc(NC(=O)c2cc(=O)[nH]c3ccccc23)cc1,?,i,i,i,i
SMILES,GLS inhibitor,G9a inh,BAZ2B block,HP1b chromo inh,JMJD2A Tudor
O=C(Nc1ccc2oc(-c3cccnc3)nc2c1)c1ccc2c(c1)OCCO2,i,14µM,79µM,i,89µM
COc1cc(/C=C2\C(=N)N3N=CSC3=NC2=O)ccc1OS(=O)(=O)c1ccccc1[N+](=O)[O-],i,nt,i,i,i
O=C1OCCN1c1ccccc1,i,nt,nt,i,i
O=C(NCC1CCNCC1)c1ccncc1,i,?,i,i,i
Cc1cccc(NC(=O)CC23CC4CC(C2)CC(n2nnc(C)n2)(C4)C3)c1,i,i,i,i,i
COc1cccc(C(c2nnnn2Cc2ccc(F)cc2)N2CCC(C(N)=O)CC2)c1OC (stereo not given),i,i[12.7 µM],?,i,?
Cc1cc(NS(=O)(=O)c2ccc(NC(=O)c3ccc([N+](=O)[O-])cc3)cc2)nc(C)n1,i,nt,nt,nt,nt
CN1CCN(/N=C/c2ccc(N(c3ccccc3)c3ccccc3)cc2)CC1,i,i[12.7 µM],35µM,i,18µM
Cc1cc2c(ncn2Cc2ccccc2)c(N)c1C,i,?,71µM,i,?
CCCCC1CCc2[nH]nc(C(=O)O)c2C1 (stereo not given),i,i[2.33 µM],?,i,i
CCOC(=O)C1(CCOc2ccccc2)CCN(Cc2cc(OC)c(O)c(OC)c2)CC1,i,79µM,i,i,?
CCC(/C=C1\Sc2ccc(OC)cc2N1CC)=C\c1sc2ccc(OC)cc2[n+]1CCCS(=O)(=O)[O-],i,20µM,22µM,i,?
O/N=C\c1cccn1-c1nccs1,i,i,i,i,i
CCOC(=O)c1c(-c2ccccc2)csc1NC(=O)C(C)NCCCN1CCOCC1 (stereo not given),i,11µM,40µM,?,50µM
Cc1ccsc1/C=N/n1c(-c2ccco2)n[nH]c1=S,i,0.79µM,i,i,7.1µM
Clc1ccc(C(CCN2CCCC2)Cc2ccccc2)cc1 (stereo not given),i,10µM,50µM,?,4µM
C#CCOCCOCCOCCNc1nc(N2CCN(C(=O)CCCCCCCCCCNC(=O)[C@H](CCC(=O)O)n3cc(CCCCCN)nn3)CC2)nc(N2CCN(C(=O)CCCCCCCCCCNC(=O)[C@@H]([C@H](C)O)n3cc(C)nn3)CC2)n1,i,i[2.33 µM],i,i,?
CCOC(=S)N/C(=N\S(=O)(=O)c1ccc(C)cc1)c1ccccc1,i,7.9µM,i,?,i
CC1CN(CCOc2ccc(F)cc2)CC(C)O1 (stereo not given),i,7.1µM,50µM,?,20µM
CC1CN(CCCOc2ccc([N+](=O)[O-])cc2)CC(C)O1 (stereo not given),i,10µM,i,?,14µM
O=C(NC(=S)NN1CCCCC1c1cccnc1)c1ccc(Br)cc1 (stereo not given),i,45µM,i,i,i
O=C(COc1ccc(S(=O)(=O)N2CCCC2)cc1)Nc1ccc(F)cc1,i,i,i,i,i
Cc1cc(N)ccc1NC(=O)CN1CCCC1,i,25µM,50µM,?,22µM
CCCC(=O)Nc1ccc(C(=O)NNC(=O)c2ccccc2Br)cc1,i,22µM,i,i,i
O=C(NNc1ccc(F)cc1F)c1c(F)cccc1Cl,i,i,i,i,i
SMILES,GLS inhibitor,G9a inh,BAZ2B block,HP1b chromo inh,JMJD2A Tudor
Cc1nc(N)sc1C(=O)Nc1ccccc1,i,50µM,i,i,?
COc1ccc2c(c1)-c1nc(/N=C/c3ccccc3O)sc1CC2,i,?,?,?,?
COc1ccc(Cc2nnc(NC(=O)C3CCCO3)s2)cc1 (stereo not given),i,?,i,i,i
O=C1CCCC2=C1C(c1ccncc1)n1c(nc3ccccc31)N2 (stereo not given),i,nt,i,i,56µM
Cn1nc(SCc2ccccc2)c(=O)[nH]c1=O,i,nt,nt,nt,nt
C=CCn1c(O)c(N=O)c2ccccc21,i,i,i,i,i
CCCOc1ccc(N2C(=O)CC(SC(=NCC)NCC)C2=O)cc1 (stereo not given),i,i,i,i,i
CCc1c(C)nc(SCC(=O)N2C(C)CCCC2C)[nH]c1=O (stereo not given),i,i,i,i,i
CCOC(=O)C(=CNNc1cccc(Cl)c1)C(=O)OCC,?,3.5µM,i,?,79µM
